{
  "source": "paper PMC5540273",
  "about": "(PLoS ONE, 2017);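 also: KINOMEscan kinase panel screen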",
  "data": [
    {"tested_on": "NEK6", "conditions": "concentration: 1 μM, replicates: in singlicate; n = 1", "units": {"%Inh": "%"}, "values": [
      {"smiles": "CCCCc1nn2ncccc2c1-c1ccnc(Nc2ccc(N3CCN(C)CC3)cc2)n1", "note": "[GW684941]", "%Inh": 0},
      {"smiles": "Cc1ccc(S(=O)(=O)Nc2ccc(Nc3nccc(Nc4cccc5[nH]ncc45)n3)cc2)cc1", "note": "[GSK581271]", "%Inh": 0},
      {"smiles": "CN(C)Cc1ccc(-c2ccc3c(Nc4ccc(Oc5ccccn5)cc4)ccnc3c2)o1", "note": "[GW567148]", "%Inh": 0},
      {"smiles": "Cc1cccc(Nc2nc(N[C@H]3CCNC3)ncc2C(N)=O)c1.Cl", "note": "[GSK2197149]", "%Inh": 0},
      {"smiles": "Cc1ccc(C(=O)N2CC[C@@H](O)C2)cc1-n1c(C)cc(OCc2ccc(F)cc2F)c(Br)c1=O", "%Inh": 0},
      {"smiles": "O=C(O)C(F)(F)F.O=C(O)C(F)(F)F.O=c1[nH]ccc2nc(N[C@@H]3CCCNC3)nc(Nc3ccc(S(=O)(=O)N4CCOCC4)cc3)c12", "note": "[GSK2177277]", "%Inh": 46},
      {"smiles": "Cc1ccc(C)c(NC(=O)NC2CCN(c3ccnc(Nc4ccc(F)cc4)n3)C2)c1", "note": "(stereo not shown) [GSK1379720]", "%Inh": 0},
      {"smiles": "Cc1cccc(NC(=O)Nc2ccc(Oc3ncnc4ccn(C)c34)cc2)c1", "%Inh": 16},
      {"smiles": "COc1ccc(-c2coc3ccc(-c4nnc(SCc5ccc(OC)c(C(F)(F)F)c5)o4)cc23)cc1", "%Inh": 13},
      {"smiles": "CC(C)c1nc(-c2cccc(NS(=O)(=O)c3c(F)cccc3F)c2F)c(-c2ccnc(Nc3ccc(N4CCOCC4)nc3)n2)s1", "note": "[GSK2008607]", "%Inh": 99.1},
      {"smiles": "O=C(Nc1cccc(-c2nn3ncccc3c2-c2ccnc(Nc3ccccc3)n2)c1)c1c(F)cccc1F", "note": "[GSK198271]", "%Inh": 0},
      {"smiles": "O=c1[nH]cc(-c2ccc(N3CCOCC3)cc2)c2sc(-c3cn[nH]c3)cc12", "note": "[GSK2276055]", "%Inh": 0},
      {"smiles": "COC(=O)Nc1nc2cc(Oc3ccc(NC(=O)Nc4cc(C(F)(F)F)ccc4F)cn3)ccc2[nH]1.Cl.Cl", "note": "[GW681170]", "%Inh": 0},
      {"smiles": "Cl.Cl.NCC(NCc1ccc(-c2ccnc3[nH]ccc23)s1)c1ccccc1", "note": "(stereo not shown) [GSK1321565]", "%Inh": 0},
      {"smiles": "CCS(=O)(=O)c1ccc(OC)c(Nc2nccc(-c3c(-c4cccc(NC(=O)c5c(F)cccc5F)c4)nn4ncccc34)n2)c1", "note": "[GSK326180]", "%Inh": 0},
      {"smiles": "COc1cccc(-c2ccc3c(NC(=O)C4CC4)n[nH]c3n2)c1", "note": "[SB-710903]", "%Inh": 0},
      {"smiles": "CSc1cccc2c(-c3ccncn3)c(-c3ccc(F)cc3)nn12", "note": "[GW514786]", "%Inh": 0},
      {"smiles": "COc1cc2c(cc1OCCN1CCNCC1)ncc1c3ccc(C#N)cc3[nH]c21", "%Inh": 15},
      {"smiles": "Cn1cc(-c2ccc3c(c2)CCN3C(=O)Cc2cccc(F)c2)c2c(N)ncnc21", "note": "[GSK2603358]", "%Inh": 0},
      {"smiles": "C[C@@H](Oc1cc(-n2cnc3cc(-c4ccnc(NCCS(C)(=O)=O)c4)ccc32)sc1C(N)=O)c1ccccc1Cl", "note": "[GSK907232]", "%Inh": 4},
      {"smiles": "COc1cccc(C(=O)Nc2cccc(Oc3ccc4nc(NC(=O)C5CC5)cn4n3)c2)c1", "%Inh": 5},
      {"smiles": "Cl.c1ccc(-c2ccc3c(Nc4ccc5[nH]ncc5c4)ccnc3c2)nc1", "note": "[GW440137]", "%Inh": 0},
      {"smiles": "Cn1cc(-c2[nH]c3cc(NC(=O)[C@H](N)C4CCCCC4)cc4c3c2C=NNC4=O)cn1", "%Inh": 2},
      {"smiles": "CCn1c(-c2nonc2N)nc2c(C#CC(C)(C)O)ncc(OCCCCN)c21.O=C(O)C(F)(F)F.O=C(O)C(F)(F)F", "note": "[GSK507274]", "%Inh": 1},
      {"smiles": "CN(C)S(=O)(=O)c1cc(-c2ccc3nccc(-c4cccc(S(N)(=O)=O)c4)c3c2)cnc1N", "note": "[GSK1669921]", "%Inh": 0},
      {"smiles": "CCn1c(-c2nonc2N)nc2c(C#CC(C)(C)O)nc(OC[C@H](N)c3ccccc3)cc21", "note": "[GSK943949]", "%Inh": 14},
      {"smiles": "Cl.c1ccc(-c2ccc3c(Nc4ccc5[nH]ccc5c4)ccnc3c2)nc1", "note": "[GW440138]", "%Inh": 0},
      {"smiles": "Nc1n[nH]c2cnc(-c3ccccc3)cc12", "note": "[SB-642124]", "%Inh": 0},
      {"smiles": "O=C(Nc1n[nH]c2cc(-c3ccoc3)ccc12)C1CC1", "note": "[SB-738481]", "%Inh": 11},
      {"smiles": "FC(F)(F)c1ccc(/C=C/c2cncnc2Nc2ccc3[nH]c(Cc4ccccc4)nc3c2)cc1", "note": "[GW709199]", "%Inh": 13},
      {"smiles": "CC(C)(C)c1ccc2nccc(Nc3cccc(O)c3)c2c1", "note": "[GW856795]", "%Inh": 0},
      {"smiles": "COc1cc(Nc2nccc(-c3c(-c4cccc(NC(=O)c5c(F)cccc5F)c4)nn4ccccc34)n2)cc(OC)c1OC", "note": "[GSK323521]", "%Inh": 25},
      {"smiles": "Clc1ccc(-c2nn3ncccc3c2-c2ccnc(Nc3ccc4c(c3)OCCO4)n2)cc1", "note": "[GW829116]", "%Inh": 0},
      {"smiles": "Cl.Cl.NCC(C(=O)Nc1cc(Br)c(-c2ccnc3[nH]ccc23)s1)c1ccccc1", "note": "(stereo not shown) [GSK1269851]", "%Inh": 0},
      {"smiles": "Fc1ccc(-c2ncn(C3CCNCC3)c2-c2ccnc(Oc3ccc(-c4ccccc4)cc3)n2)cc1", "note": "[SB-245391]", "%Inh": 17},
      {"smiles": "COc1cccc(C2=C(Nc3ccc(Cl)c(C(=O)O)c3)C(=O)NC2=O)c1", "note": "[SB-390769]", "%Inh": 0},
      {"smiles": "O=C(Nc1ccccc1F)NC1CCN(c2ccnc(Nc3ccc(F)cc3)n2)CC1", "note": "[GSK1379800]", "%Inh": 0}
    ]}
  ]
}
